From PubChem BioAssay AID743286 (National Center for Advancing Translational Sciences (NCATS), 2014)
About 340 (31%) of roughly 1,100 compounds were called active. Inconclusive results (about 40%) are left out. The call rests on the fitted dose curve; in most records, active means well fitted inhibition curve with a large enough effect; inconclusive means small, poorly fitted or top-dose-only effect; inactive means flat fitted curve, though single readings scatter. These entries were drawn from the full list. A call without a number means that no potency is given here.

molecular target: Phosphatidylinositol 5-phosphate 4-kinase type-2 alpha (Homo sapiens) (UniProt P48426); test: qHTS for Inhibitors of PI5P4K: Confirmation in Primary Assay; conditions: PI5P4Kalpha enzyme, ADP-Glo luminescence, 60 min; series mostly up to 76.9 µM; further: nearly all actives have a fitted effect of over 65% in size
Sequence (P48426 whole entry, looked up, canonical isoform): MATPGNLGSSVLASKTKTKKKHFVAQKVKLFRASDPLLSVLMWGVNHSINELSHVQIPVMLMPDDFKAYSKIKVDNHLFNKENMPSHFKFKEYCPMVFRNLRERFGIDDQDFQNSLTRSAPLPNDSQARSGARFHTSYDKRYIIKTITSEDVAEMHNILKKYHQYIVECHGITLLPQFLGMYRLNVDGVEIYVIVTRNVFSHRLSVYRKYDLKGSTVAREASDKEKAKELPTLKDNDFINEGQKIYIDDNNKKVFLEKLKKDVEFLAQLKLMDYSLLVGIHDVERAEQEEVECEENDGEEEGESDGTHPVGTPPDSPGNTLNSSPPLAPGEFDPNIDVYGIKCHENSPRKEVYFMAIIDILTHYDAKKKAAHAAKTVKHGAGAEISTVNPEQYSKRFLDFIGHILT
From the text: In addition to finding PI5P, we discovered the type II phosphatidylinositol 5-phosphate 4-kinase (PI5P4K) family (alpha, beta, gamma isoforms) that catalyze the conversion of PI5P to PI(4,5)P2. Alternatively, PI(4,5)P2 can also be synthesized through phosphatidylinositol-4-phosphate (PI4P) by the type I phosphatidylinositol 4-phosphate 5-kinases (PI4P5K). These PI5P4K enzymes therefore represent one way by which cells can regulate endogenous PI5P levels and play important roles in insulin signaling and in stress responses. […] A qHTS PI5P4K-alpha ADP-Glo assay was developed to identify specific modulators of human PI5P4K, phosphatidylinositol-5-phosphate 4-kinase (Type II PIPK). This assay was screened against the MLSMR containing ~400,000 small molecules (PubChem AID 652105). To confirm that the hits were not interacting with the detection enzyme system, a 1536-well counterscreen against the ADP-Glo kit (Promega) was utilized, as described in Davis et al., 2013 [1]. Davis et al., PLoS One. 2013;8(1):e54127. NIH Chemical Genomics Center [NCGC] NIH Molecular Libraries Probe Centers Network [MLPCN] MLPCN Grant: MH096575 Assay Submitter (PI): Atsuo Sasaki, Beth Israel Deaconess Medical Center
2 microL of PI5P4Kalpha/substrate buffer (columns 1-2, 5-48) are dispensed into Greiner white solid bottom 1536-well assay plates; column 3 receives only PI5P4Kalpha buffer as 0x substrate controls; column 4 receives only substrate buffer as 0x PI5P4Kalpha controls. Final assay buffer consists of 0.038 M HEPES pH 7.4, 0.28 mM EGTA, 0.1% CHAPS, and 5% DMSO (final concentration). Compounds are then transferred via Kalypsys pin tool equipped with 1536-pin array (10 nL slotted pins, V&P Scientific, San Diego, CA). Following addition of compound, 1 microL of ATP (5 microM final concentration, all columns) is added to initiate the reaction. ATP is diluted in an assay buffer consisting of 0.02 M HEPES pH 7.4, 60 mM MgCl2, 15 microM ATP, and 0.1% CHAPS. The plates are then incubated at room temperature for 60 minutes. ADP-Glo reagent 1 is added (2 microL) and plates incubated for 45 minutes, before ADP-Glo reagent 2 (4 microL) is added and plates incubated for 30 minutes. They are then transferred to a ViewLux high-throughput CCD imager (PerkinElmer) wherein single end-point measurements of luminescence are acquired using a clear filter.
Potency means the concentration at half of the fitted maximal effect.

| SMILES | Potency |
| --- | --- |
| CCC(=O)Oc1ccc(C(=O)Nc2cccc(C(=O)c3ccccc3)c2)cc1 | 8.91 µM (active) |
| COc1ccc(C(=O)C2CCCN(Cc3ccon3)C2)c(OC)c1 (stereo not given) | inactive |
| COC(=O)C1=C(c2ccc(F)cc2F)C[C@@H]2CC[C@H]1N2C(=O)NC1Cc2ccccc2C1 | inactive |
| CC(C)NCC(O)c1ccc(C2CCCC2)cc1 (stereo not given) | inactive |
| N#CC1c2ccccc2-n2nncc2CN1Cc1cc(Cl)cc(Cl)c1 (stereo not given) | inactive |
